Results filed as inconclusive are left out. A number with no mark means an inactive call. Active and inactive are the calls of the source. The call rests on the fitted dose curve; in most records, active means well fitted inhibition curve with a large enough effect; inconclusive means small, poorly fitted or top-dose-only effect; inactive means flat fitted curve, though single readings scatter.
The compounds below were run on Zika virus NS2B-NS3 protease (assay: Primary screen GU AMC qHTS for Zika virus inhibitors (AID 1347154; further: nearly all actives have a fitted effect of over 70% in size;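 on activity change, negative = inhibition: 0% = no-inhibitor control and -100% = no-enzyme control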)). Conditions: Zika NS2B-NS3 unlinked protease, AMC fluorogenic substrate; series mostly up to 54.1 µM; activity change, negative = inhibition: at the top concentration.
Procedure, shortened: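 Fluorogenic AMC-substrate cleavage by noncovalent NS2B-NS3 protease complex (25 nM, pH 8.0 Tris buffer with Tween 20) followed for 15 minutes at room temperature (~20% conversion). Percent inhibition from ex340/em450 signal change, fitted by 4-parameter Hill equation.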
Potency means the concentration at half of the fitted maximal effect.

Row | Compound | Potency | activity change, negative = inhibition [%]
1 | Nc1cccc2c(N)cccc12 | 36.9 µM (active) | –
2 | CN1Cc2cc(C(=O)N3CCC(C4CCNCC4)CC3)ccc2N[C@@H](CC(=O)O)C1=O | – | -7.09
3 | Nc1ccc(O)cc1 | – | -3.26
4 | CC(C)(C)C(=O)OCOC(=O)C1N2C(=O)CC2S(=O)(=O)C1(C)C (centres undefined) | – | 3.92
